# Measurements published in PubChem BioAssay.
# “And” between values parts separate entries of the source, which are not always exact repeats. Equal values may be shown once. The source made the active and inactive calls.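 How the source made its calls, unless noted: active means NADPH fluorescence slope more negative than the mean of all samples by about 3 SD, 99.7% confidence; inactive means the rest.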
# Molecular target: Voltage-gated potassium channel subunit beta-2 (Rattus norvegicus) (UniProt P62483)
# Sequence (P62483 whole entry, looked up): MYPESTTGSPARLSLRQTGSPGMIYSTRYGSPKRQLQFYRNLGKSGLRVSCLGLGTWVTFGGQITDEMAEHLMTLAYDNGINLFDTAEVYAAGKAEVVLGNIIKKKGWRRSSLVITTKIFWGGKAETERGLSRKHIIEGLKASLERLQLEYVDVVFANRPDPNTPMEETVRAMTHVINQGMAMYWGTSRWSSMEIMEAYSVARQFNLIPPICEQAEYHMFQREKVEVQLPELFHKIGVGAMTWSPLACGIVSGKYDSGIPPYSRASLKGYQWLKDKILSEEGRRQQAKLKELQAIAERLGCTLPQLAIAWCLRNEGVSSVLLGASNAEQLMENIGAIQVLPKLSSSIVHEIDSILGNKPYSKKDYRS
# Assay: KvBeta enzyme negative modulators, primary screen, biochemical, NADPH fluorescence (AID 622;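 active means fluorescence slope higher than the sample average by over 3 SD, cut at about -0.22 in these data, passing the limit was not always enough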;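 further: slope of raw intensity against log time taken from 70 to 1610 s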)
# Settings: recombinant KvBeta, 4-cyanobenzaldehyde reduction, at 10 µM, stronger effect = higher value
row,SMILES,fluorescence slope
1,O=C1CC[C@@]2(O)[C@H]3Cc4ccc(O)c5c4[C@@]2(CCN3CC2CC2)[C@H]1O5,-0.463 (inactive)
2,CCCC(C)(COC(N)=O)COC(=O)NC(C)C (stereo not drawn),-0.459 (inactive)
3,COc1ccc(Cc2nccc3cc(OC)c(OC)cc23)cc1OC,-0.442 (inactive)
4,C[N+]1(C)[C@@H]2CC[C@H]1CC(OC(=O)C(CO)c1ccccc1)C2 (stereo partly drawn),-0.509 (inactive) and -0.518 (inactive)
5,COc1ccc2c(c1)c(C(=O)O)c(C)n2CC(C)C,-0.462 (inactive)
6,O=P(c1ccccc1)(c1ccccc1)N1CCCCC1,-0.396 (inactive)
7,CC[C@@H]1C(=O)OC[C@@H]1Cc1cncn1C,-0.572 (inactive) and -0.488 (inactive)
8,c1ccc2c(c1)OCC(C1=NCCN1)O2 (stereo not drawn),0.111 (active)
9,O=C(COc1ccc2ccccc2c1)N1CCN(C2CCN(Cc3ccccc3)CC2)CC1,-0.309 (inactive)
10,CC(=O)CC(C)(C)n1c[n+](C)nn1,-0.383 (inactive)
11,C[C@]12CCC(=O)C=C1CC[C@@H]1[C@@H]2CC[C@]2(C)C(=O)CC[C@@H]12,-0.41 (inactive)
12,CN(C)[C@@H]1C(=O)C(C(N)=O)=C(O)[C@@]2(O)C(=O)C3=C(O)c4c(O)cccc4[C@@](C)(O)[C@H]3[C@H](O)[C@@H]12,-0.459 (inactive)
13,O=c1[nH]c2ccccc2n1CCCN1CCC(n2c(=O)[nH]c3cc(Cl)ccc32)CC1,-0.455 (inactive)
14,Cn1c(O)c(C(=O)c2ccccc2Cl)c(=O)n(C)c1=O,-0.47 (inactive)

# Molecular target: Voltage-gated potassium channel subunit beta-2 (Rattus norvegicus) (UniProt P62483)
# Assay: KvBeta positive modulators, primary screen, biochemical, NADPH fluorescence (AID 623);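 further: fluorescence intensity change per second fitted from 20 to 320 s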
# Settings: Recombinant KvBeta, NADPH fluorescence decrease slope, 10 min; at 10 µM; stronger effect = lower value
row,SMILES,NADPH fluorescence slope
1,O=C1CC[C@@]2(O)[C@H]3Cc4ccc(O)c5c4[C@@]2(CCN3CC2CC2)[C@H]1O5,-9.1e-06 (inactive)
2,CCCC(C)(COC(N)=O)COC(=O)NC(C)C (stereo not drawn),1.2e-05 (inactive)
3,COc1ccc(Cc2nccc3cc(OC)c(OC)cc23)cc1OC,-7e-05 (inactive)
4,C[N+]1(C)[C@@H]2CC[C@H]1CC(OC(=O)C(CO)c1ccccc1)C2 (stereo partly drawn),-2.9e-05 (inactive) and -4.5e-05 (inactive)
5,COc1ccc2c(c1)c(C(=O)O)c(C)n2CC(C)C,-3.5e-05 (inactive)
6,O=P(c1ccccc1)(c1ccccc1)N1CCCCC1,1.4e-05 (inactive)
7,CC[C@@H]1C(=O)OC[C@@H]1Cc1cncn1C,7.3e-06 (inactive) and -6e-05 (inactive)
8,c1ccc2c(c1)OCC(C1=NCCN1)O2 (stereo not drawn),-0.000173 (inactive)
9,O=C(COc1ccc2ccccc2c1)N1CCN(C2CCN(Cc3ccccc3)CC2)CC1,1.5e-05 (inactive)
10,CC(=O)CC(C)(C)n1c[n+](C)nn1,-5.6e-05 (inactive)
11,C[C@]12CCC(=O)C=C1CC[C@@H]1[C@@H]2CC[C@]2(C)C(=O)CC[C@@H]12,2.5e-05 (inactive)
12,CN(C)[C@@H]1C(=O)C(C(N)=O)=C(O)[C@@]2(O)C(=O)C3=C(O)c4c(O)cccc4[C@@](C)(O)[C@H]3[C@H](O)[C@@H]12,-9.9e-05 (inactive)
13,O=c1[nH]c2ccccc2n1CCCN1CCC(n2c(=O)[nH]c3cc(Cl)ccc32)CC1,-4.5e-05 (inactive)
14,Cn1c(O)c(C(=O)c2ccccc2Cl)c(=O)n(C)c1=O,-3.4e-05 (inactive)
